High-throughput results: PubChem, National Center for Advancing Translational Sciences (NCATS)
This is a sample that favours compounds with a hit; in the whole collection about 12% have one here.
PLK1 PBD inh = PLK1 (human) polo-box domain binding inhibition | Plk1 PBD binding of FITC phosphopeptide, fluorescence polarization | Potency, µM, for the others: max response, negative = inhibition, hits mostly inhibitors | hit rate 2.8% among 360,000 | AID 720504; further: series mostly up to about 57 µM; on the % scale 0 is the no-effect control and ±100 the full control effect; nearly all actives have a fitted effect of over 65% in size
JMJD2A Tudor = JMJD2A Tudor domain (human) inhibition; O75164; AlphaScreen JMJD2A-Tudor / H3K4me3 peptide binding; Potency, µM (top dose mostly 114 µM), for inactives: at the top dose activity change, negative = inhibition, actives largely listed as inhibitors; hit rate 4.4% among 390,000; AID 504339; further: on the % scale 0 is the no-effect control and ±100 the full control effect; nearly all actives have a fitted effect of over 50% in size
Target sequence (O75164 whole entry, looked up, the tested form may be a part): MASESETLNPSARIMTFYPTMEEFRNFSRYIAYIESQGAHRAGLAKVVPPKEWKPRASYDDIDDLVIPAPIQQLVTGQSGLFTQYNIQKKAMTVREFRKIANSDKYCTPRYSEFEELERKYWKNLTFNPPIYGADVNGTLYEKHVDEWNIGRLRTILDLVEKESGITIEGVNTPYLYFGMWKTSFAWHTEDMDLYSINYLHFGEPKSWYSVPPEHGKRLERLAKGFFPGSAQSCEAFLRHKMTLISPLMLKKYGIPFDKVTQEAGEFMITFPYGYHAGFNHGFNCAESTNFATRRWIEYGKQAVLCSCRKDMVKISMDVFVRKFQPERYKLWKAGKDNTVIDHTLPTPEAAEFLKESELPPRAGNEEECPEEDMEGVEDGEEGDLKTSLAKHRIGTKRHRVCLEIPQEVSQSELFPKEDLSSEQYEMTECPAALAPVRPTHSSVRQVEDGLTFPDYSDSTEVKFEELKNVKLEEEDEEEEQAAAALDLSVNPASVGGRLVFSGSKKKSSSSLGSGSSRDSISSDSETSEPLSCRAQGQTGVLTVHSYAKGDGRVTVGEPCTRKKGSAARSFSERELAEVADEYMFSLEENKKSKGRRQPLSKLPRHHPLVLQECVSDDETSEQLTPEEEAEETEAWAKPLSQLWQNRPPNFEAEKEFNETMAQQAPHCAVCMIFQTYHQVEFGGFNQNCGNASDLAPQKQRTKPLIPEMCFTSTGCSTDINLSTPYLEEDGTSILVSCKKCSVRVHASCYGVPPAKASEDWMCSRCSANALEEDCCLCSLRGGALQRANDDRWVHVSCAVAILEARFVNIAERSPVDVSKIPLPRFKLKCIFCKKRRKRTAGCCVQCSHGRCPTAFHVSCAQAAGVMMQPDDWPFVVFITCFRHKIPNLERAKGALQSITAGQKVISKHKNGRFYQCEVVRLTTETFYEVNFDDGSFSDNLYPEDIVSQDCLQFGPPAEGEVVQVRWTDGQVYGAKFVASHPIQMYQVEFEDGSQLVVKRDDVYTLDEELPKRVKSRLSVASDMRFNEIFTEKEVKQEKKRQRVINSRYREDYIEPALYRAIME
HP1b binding inh = HP1-beta chromodomain-methylated histone interaction inhibition | hit rate 0.56% among 390,000 | P83916 | Potency, µM (doses to about 114 µM), for the others: top-dose activity change, negative = inhibition, usual class: inhibitors | AlphaScreen HP1-beta / biotin-H3K9me3 peptide binding | AID 540317; further: nearly all actives have a fitted effect of over 70% in size
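Compound inhibition of the preformed complex between 50 nM HP1-beta and 50 nM biotinylated H3K9me3 peptide was read by AlphaScreen. Buffer was PBS pH 7.4 with 0.01% Tween-20. Incubations ran 30 min at room temperature, with 10 ug/mL donor/acceptor beads.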
Sfp inh = blocks B. subtilis Sfp PPTase activity. Biochemical Sfp PPTase activity, qHTS. Potency, µM, for inactives: largest response in the series, negative = inhibition, most hits filed as inhibitors. hit rate 3.5% among 310,000;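 further: the enzyme is Sfp with the accession as filed and its product quenches rhodamine fluorescence; 0% = enzyme reaction without inhibitor and -100% = no enzyme wells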
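Step 1, compound plus 15 nM Sfp-PPTase, 15 min, room temperature. Step 2, add rhodamine-CoA (5 uM) and BHQ-2-YbbR (12.5 uM). Step 3, read 525/598 nm fluorescence at 0 and 30 min.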
BAZ2B block = inhibitors of human BAZ2B bromodomain | AlphaScreen BAZ2B-H3K14Ac peptide displacement | hit rate 4.4% among 360,000 | Potency, µM (top dose mostly 114 µM), without a hit: top-dose activity change, negative = inhibition, usual class: inhibitors | Q9UIF8; further: on the % scale 0 is the no-effect control and ±100 the full control effect; nearly all actives have a fitted effect of over 60% in size
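Multi-concentration screen (max 110 uM) measuring displacement of acetylated histone H3 peptide from BAZ2B by AlphaScreen, using 50 nM protein, 50 nM peptide and 10 ug/mL streptavidin donor plus Ni-chelate acceptor beads.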
G9a block = blocks human histone lysine methyltransferase G9a | Potency, µM (series often up to 102 µM), without a hit: at the highest dose activity, negative = inhibition, actives largely listed as inhibitors | hit rate 8.8% among 350,000 | Q96KQ7 | G9a H3K9 monomethylation, AlphaScreen, 2 h; further: on the % scale 0 is the no-effect control and ±100 the full control effect; nearly all actives have a fitted effect of over 75% in size
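G9a (20 nM) was preincubated 15 min with compound, then reacted 2 h at room temperature with 500 nM biotin-H3K9 peptide and 20 µM SAM. Monomethyl-H3K9 detected by AlphaScreen using anti-H3K9me1 antibody.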
* hit, by the source's call; ? = inconclusive; / = no result shown; ! = a repeat was not active; [ ] = dose if it differs, or a comment. The call rests on the fitted dose curve; in most records, active means well fitted curve in the direction sought with a large enough effect; inconclusive means small, poorly fitted or top-dose-only effect, or another doubt; inactive means no such curve, though single readings can be large; an effect the other way counts as inactive or inconclusive. Potency means the concentration at half of the fitted maximal effect.

SMILES	PLK1 PBD inh	JMJD2A Tudor	HP1b binding inh	Sfp inh	BAZ2B block	G9a block
CC(C)n1cc(/C=N/Nc2ccc(Cl)c(C(=O)O)c2)c2ccccc21	/	/	/	-9%	45µM*	10µM*
CCOc1ccc(-c2nc(C#N)c(N3CCN(Cc4ccccc4)CC3)o2)cc1	-1%	?	?	-7%	?	10µM*
Cc1ccccc1NC(=O)CN1C(=O)S/C(=C\c2ccc(-c3cccc(C(=O)O)c3C)o2)C1=O	?	-16%[11.4 µM]	-34%	-30%	-36%	20µM*
CCOC(=O)c1c(-c2cccc([N+](=O)[O-])c2)csc1NC(=O)CCCOc1ccccc1OC	30µM*	-35%	?	3%	-1%	?
Cc1nc(Nc2ccc(Cl)c(Cl)c2)sc1C(/C=C/c1ccc2c(c1)OCO2)=NNc1ccc([N+](=O)[O-])cc1[N+](=O)[O-]	-5%	-28%	-2%	/	/	/
COc1ccc(/C=C\c2onc(C)c2S(=O)(=O)N2CCC(C(=O)Nc3ccccc3OC)CC2)cc1	/	-10%	21%	/	/	-23%[59 µM]
Cc1cccc(N=Nc2c(N)n[nH]c2-c2ccc(Cl)cc2)c1	-11%	?	-17%	11%	?	22%[0.501 µM]
CCC(=O)Oc1ccc(-c2nc3ccccc3c(=O)o2)cc1	/	-6%	11%	/	-8%	-9%[59 µM]
S=c1[nH]nc(-c2ccccc2)n1/N=C/c1cccc(Cl)c1	-21%	71µM*	10%	-30%	-12%	/
O=C(CN1C(=O)S/C(=C/c2cccs2)C1=O)N1CCCC1	-5%	-15%	18%	/	?	-12%[59 µM]
CCC(CC)C(=O)Nc1nnc(SCc2cc(=O)n3cccc(C)c3n2)s1	/	-9%	15%[57 µM]	/	5%	22%[59 µM]
CCN(CC)S(=O)(=O)c1ccc(C)c(NC(=S)N2CCN(C/C=C/c3ccccc3)CC2)c1	-27%	-35%	15%	-10%	?	35µM*
COc1ccc(SCC(CC(C)C)N2CCN(C)CCC2=O)cc1 (centres undefined)	/	-20%	8%	-2%	/	/
CCOc1ccc(OCCCCN2CCCC2)cc1	-8%	45µM*	-16%	?	?	?
C/C(=N\Nc1nc2ccccc2[nH]1)c1ccc(C)o1	-12%	?	-25%	14%	45µM*	3%[59 µM]
CN(C)c1ccc(NC(=O)c2ccc3nc[nH]c3c2)cc1	-8%	-34%	15%	8%	45µM*	?
CC(C)Oc1ccc(C(=O)CCN2CCCCC2)cc1	?	-24%	54%	-20%	-4%	7.9µM*
O=C(Nc1ccccc1)c1cc2ccccc2o1	1%	10%	49%	-3%	5%	3%[59 µM]
Cc1ccc2[nH]c(C)cc(=S)c2c1	?	-33%	-4%	?	-16%	?
O=C(NCc1ccc(F)cc1)C(=O)NCC1OCCN1S(=O)(=O)c1cc(F)ccc1F (centres undefined)	1%	/	/	/	/	/
COC(=O)C1=C(C)N(C)C(=O)NC1c1cc2c(cc1Br)OCO2 (centres undefined)	-8%	-22%	13%	23%	-7%	/
COc1cc(C2Nc3ccccc3NC3=C2C(=O)CC(C)(C)C3)cc(OC)c1OC(C)=O (centres undefined)	-22%	-20%	25%	12%	6%	50µM*
O=C(Nc1cccc(O)c1)c1noc2c1CCCCC2	-4%	-16%	11%	7%	8%	15%[59 µM]
Cc1ccc(C)c(OCCC(=O)OCC(=O)NCc2ccccc2)c1	-17%	-12%	-8%	/	-2%	0%
CCOC(=O)c1ccc(N2C(=O)CC(NC3CCN(C(=O)c4ccc(F)cc4)CC3)C2=O)cc1 (centres undefined)	2%	-1%	36%	-8%	8%	45µM*
